Legend:
[1] = tested on: Vero E6 infected with SARS-CoV-2; experiment: morphology score (similarity to uninfected cells); higher = more like uninfected cells; settings: 24 h
[2] = tested on: Vero E6 infected with SARS-CoV-2; experiment: SARS-CoV-2 infection rate relative to infected DMSO; higher = more infection, active = 60 or less; settings: 24 h

| SMILES | morphology score [1] | SARS-CoV-2 infection rate [2] |
| --- | --- | --- |
| c1cc(OCCN2CCCCC2)cc(-c2n[nH]c3ccc(-c4nnc[nH]4)cc23)c1 (10 µM) | 0.363 | 94.5% (inactive) |
| c1cc2c(cc1C1CCCCC1)c1c3n2CCNC3CCC1 (stereo unspecified) [tetrindole] (0.833333 µM) | -6.12e-06 | 108% (inactive) |
| C=CC(C)(C)c1cc(/C=C/C(=O)c2ccc(O)cc2)c(OC)cc1O [licochalcone-A] (10 µM) | -0.0626 | 114% (inactive) |
| NC1(Cc2ccc(Cl)cc2)CCN(c2ncnc3[nH]ccc23)CC1 (0.833333 µM) | 0.535 | 99.5% (inactive) |
| c1cc(CN2CCCCC2)cc(OCCCNc2nc3ccccc3s2)c1 [zolantidine] (10 µM) | 0.67 | 44% (active) |
| CC=C1C(=O)C[C@H]2[C@@H]3CCC4=CC(=O)CC[C@]4(C)[C@H]3CC[C@]12C (10 µM) | 0.0492 | 91% (inactive) |
| CN(CC[C@@H](Oc1ccc(-c2ccccc2)cc1)c1ccc(F)cc1)CC(=O)O (10 µM) | 0.036 | 108% (inactive) |
| O=C(O)CCCC[C@@H]1CCSS1 [thioctic-acid] (10 µM) | 0.0028 | 106% (inactive) |
| Oc1c(Cl)cc(Cl)c2cccnc12 [chloroxine] (10 µM) | -0.0551 | 98.5% (inactive) |
| CN(C)c1cccc(Oc2cnc(Nc3cccc(O)c3)nc2)c1 (10 µM) | 0.0803 | 109% (inactive) |
| O=C(O)/C=C(/CC(=O)O)C(=O)O [cis-aconitic-acid] (10 µM) | -0.118 | 110% (inactive) |
| COc1c(C)c2c(c(O)c1C/C=C(\C)CCC(=O)OCCN1CCOCC1)C(=O)OC2 [mycophenolate-mofetil] (10 µM) | -0.124 | 108% (inactive) |
| Nc1nccc2c1ncn2[C@@H]1O[C@H](CO)[C@@H](O)[C@@H]1O [3-deazaadenosine] (10 µM) | 0.123 | 106% (inactive) |
| C=CCN1C[C@H](C(=O)N(CCCN(C)C)C(=O)NCC)C[C@@H]2c3cccc4[nH]cc(c34)C[C@H]21 [cabergoline] (10 µM) | 0.0903 | 104% (inactive) |
| COC(=O)/C=C/C(=O)N[C@@H]1CC[C@@]2(O)[C@H]3Cc4ccc(O)c5c4[C@@]2(CCN3CC2CC2)[C@H]1O5 [beta-funaltrexamine] (10 µM) | 0.0225 | 99% (inactive) |
| O=C(NCC(=O)N1CC[C@H](N[C@H]2CC[C@@](O)(c3ccc(-c4ncccn4)cn3)CC2)C1)c1cccc(C(F)(F)F)c1 (10 µM) | 0.0269 | 106% (inactive) |
| COc1cc2ncnc(Nc3cccc(Br)c3)c2cc1OC (10 µM) | -0.238 | 104% (inactive) |
| CC(=O)NC1CCSC1=O (stereo unspecified) [citiolone] (10 µM) | -0.0164 | 107% (inactive) |
| Cc1nc(-c2cn3c(n2)-c2ccc(-c4cnn(C(C)(C)C(N)=O)c4)cc2OCC3)n(C(C)C)n1 [taselisib] (0.833333 µM) | -0.0504 | 98.5% (inactive) |
| [O-][n+]1ccccc1[S-].[O-][n+]1ccccc1[S-].[Zn+2] [pyrithione-zinc] (10 µM) | 0.0399 | 91.5% (inactive) |
| COC[C@H](C)Oc1cc(O[C@@H](C)Cc2ccccc2)cc(C(=O)Nc2ccc(C(=O)O)cn2)c1 (10 µM) | -0.163 | 100% (inactive) |
| OCCC#Cc1nc(-c2ccc(F)cc2)c(-c2ccncc2)n1CCCc1ccccc1 (10 µM) | 0.0292 | 101% (inactive) |
| C[C@H](N[C@@H](CCc1ccccc1)C(=O)O)C(=O)N1Cc2ccccc2C[C@H]1C(=O)O [quinaprilat] (10 µM) | 0.0914 | 106% (inactive) |

Source: the supplement of paper PMC13380429
